In PubChem BioAssay (EPA / NIEHS):
Records with an inconclusive call do not appear. Calls of active or inactive are those of the source. The calls were made as follows, unless noted: active = hit-call score of the fitted dose curve at least 0.9, where 1 is the maximum; inactive = score below 0.9.

Tests used:
[1] = APR_HepG2_CellCycleArrest_1hr: Apredica 1-hour HepG2 Assay for Cell Cycle Arrest (AID 2282666); conditions: high-content imaging, actives raise or lower the signal
Summary of the method: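 HepG2 cells exposed for 1 h to 0.39–200 uM compound (0.5% DMSO). Fixed, Hoechst-stained nuclei imaged by ArrayScan; DNA content quantified by Cell Cycle analysis; bidirectional fit against DMSO.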

[2] = ACEA_ER_80hr: ACEA Biosciences xCELLigence Real-Time Cell Analysis on Estrogen Receptor Agonism for Proliferation (AID 2282667; active = hit-call score of the fitted dose curve at least 0.9, where 1 is the maximum); conditions: T47D proliferation, impedance (xCELLigence), 80 h
Summary of the method: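 Real-time impedance growth kinetics of human T-47D breast cells read 80 h after dosing, gain-of-signal fitted relative to DMSO. Compounds: 1:4 serial series, top final concentration 100 uM, n = 2.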

[3] = APR_HepG2_CellLoss_1hr: Apredica 1-hour HepG2 Assay for Cell Loss (AID 2282668); conditions: high-content imaging;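 also: curves fitted both ways against DMSO so gain or loss of cells counts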
Summary of the method: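 HepG2 cells were treated for 1 h with compound at 0.39–200 uM, in duplicate, in 0.5% DMSO. After formaldehyde fixation, Hoechst 33342-stained nuclei were imaged on an ArrayScan to count cells. Data were fitted bidirectionally versus DMSO.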

[4] = APR_HepG2_MicrotubuleCSK_1hr: Apredica 1-hour HepG2 Assay for Microtubule CSK Stabilty (AID 2282669); conditions: HepG2 microtubule cytoskeleton imaging, actives raise or lower the signal
Summary of the method: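 HepG2 cells exposed 1 h to 0.39–200 uM compound (0.5% DMSO, duplicates), then formaldehyde-fixed, permeabilized and immunostained for alpha-tubulin with Hoechst nuclei. Imaged by ArrayScan high-content analysis; bidirectional fit versus DMSO.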

[5] = APR_HepG2_NuclearSize_1hr: Apredica 1-hour HepG2 Assay for Nuclear Size (AID 2282670); conditions: high-content imaging, actives raise or lower the signal
Summary of the method: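 HepG2 cells dosed 1 hr with 0.39–200 uM compound (0.5% DMSO), formaldehyde-fixed, Hoechst 33342-stained and imaged at 20x; nuclear diameter from nuclear stain, fitted bidirectionally against DMSO.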

[6] = APR_HepG2_p53Act_1hr: Apredica 1-hour HepG2 Assay for p53 Activation (AID 2282671); conditions: high-content imaging, actives raise or lower the signal
Summary of the method: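 HepG2 cells treated 1 h with compound at 0.39–200 uM (10 concentrations, duplicate) in 0.5% DMSO. Formaldehyde-fixed, permeabilised cells immunostained for p53 with Hoechst 33342; high-content imaging, bidirectional fit versus DMSO.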

[7] = APR_HepG2_MitoMass_1hr: Apredica 1-hour HepG2 Assay for Mitochondrial Mass (AID 2282674); conditions: high-content imaging, actives raise or lower the signal
Summary of the method: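 HepG2 cells dosed 1 hr with 0.39-200 uM compound (0.5% DMSO), duplicate wells. Mitochondria stained with 250 nM MitoTracker Red CMXRos for 30 min before formaldehyde fixation, imaged at 20x by ArrayScan; bidirectional fit versus DMSO.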

[8] = APR_HepG2_MitoMembPot_1hr: Apredica 1-hour HepG2 Assay for Mitochondrial Membrane Potential (AID 2282675); conditions: imaging, actives raise or lower the signal
Summary of the method: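 HepG2 cells dosed 1 hour with 0.39–200 uM compound in duplicate, 0.5% DMSO final. MitoTracker Red CMXRos (250 nM, 30 min) loaded before formaldehyde fixation; fluorescence quantified by high-content imaging, bidirectional fitting versus DMSO.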

[9] = APR_HepG2_CellCycleArrest_24hr: Apredica 24-hour HepG2 Assay for Cell Cycle Arrest (AID 2282905); conditions: imaging, actives raise or lower the signal;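 also: cell cycle arrest scored as ratio of 2N to 4N nuclear DNA content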
Summary of the method: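 Cell cycle arrest is scored from nuclear DNA content measured by high-content imaging of Hoechst 33342-stained HepG2 cells following 24-hour treatment at ten concentrations up to 200 uM, with DMSO as baseline.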

[10] = APR_HepG2_NuclearSize_24hr: Apredica 24-hour HepG2 Assay for Nuclear Size (AID 2282907); conditions: high-content imaging, actives raise or lower the signal
Summary of the method: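 Compounds in DMSO (final 0.5%) were added to human HepG2 hepatoma cells at ten concentrations up to 200 uM for 24 hr. Fixed nuclei were stained with Hoechst 33342, and nuclear diameter was quantified from automated images.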

[11] = APR_HepG2_CellLoss_24hr: Apredica 24-hour HepG2 Assay for Cell Loss (AID 2282908); conditions: high-content imaging;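 as to AC50: fit in both directions so a hit may be cell loss or gain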
Summary of the method: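 Cell number is quantified by fluorescence imaging of Hoechst 33342-stained nuclei following dosing at 0.39–200 uM in 0.5% DMSO. Curves are fitted in both directions from the DMSO baseline.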

[12] = APR_HepG2_MicrotubuleCSK_24hr: Apredica 24-hour HepG2 Assay for Microtubule CSK Stabilty (AID 2282909); conditions: HepG2 microtubule cytoskeleton imaging, actives raise or lower the signal
Summary of the method: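 Steps: dose HepG2 for 24 h (0.39–200 uM, 0.5% DMSO); fix 30 min in 3.7% formaldehyde at room temperature; permeabilize; stain alpha-tubulin 60 min; image microtubule cytoskeleton at 20x. Signal change fitted in both directions relative to DMSO.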

[13] = APR_HepG2_MitoticArrest_24hr: Apredica 24-hour HepG2 Assay for Mitotic Arrest (AID 2282910); conditions: high-content imaging, actives raise or lower the signal
Summary of the method: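 HepG2 human liver cells were exposed to compounds at 0.39–200 uM (10 concentrations, duplicate) in 0.5% v/v DMSO for 24 hr, then fixed and immunostained for phospho-histone H3 with Hoechst 33342. Mitotic arrest came from HCS fluorescent imaging, fitted bidirectionally against DMSO.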

[14] = APR_HepG2_MitoMass_24hr: Apredica 24-hour HepG2 Assay for Mitochondrial Mass (AID 2282912); conditions: high-content imaging, actives raise or lower the signal
Summary of the method: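 The liver line HepG2 was dosed in duplicate across a 0.39–200 uM series, with final DMSO held at 0.5% v/v, and harvested at 24 hr. High-content imaging measured mitochondrial dye staining.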

[15] = APR_HepG2_p53Act_24hr: Apredica 24-hour HepG2 Assay for p53 Activation (AID 2282913); conditions: high-content imaging, actives raise or lower the signal;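 also: p53 protein immunofluorescence averaged per cell in HepG2 with Hoechst nuclei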
Summary of the method: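 Fluorescence imaging of formaldehyde-fixed HepG2 cells labelled for p53 and with Hoechst, 24 h after dosing (0.39–200 uM, duplicate wells, 0.5% v/v DMSO). Signal fitted in both directions relative to DMSO.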

[16] = APR_HepG2_CellCycleArrest_72hr: Apredica 72-hour HepG2 Assay for Cell Cycle Arrest (AID 2282914); conditions: high-content imaging, actives raise or lower the signal
Summary of the method: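 Read-out: nuclear DNA content from Hoechst 33342 high-content imaging (20x, six fields/well) after 3.7% formaldehyde fixation, fitted bidirectionally against DMSO. Treatment was 72 h in HepG2, ten concentrations 0.39–200 uM, duplicate, 0.5% DMSO.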

[17] = APR_HepG2_MitoticArrest_1hr: Apredica 1-hour HepG2 Assay for Mitotic Arrest (AID 2282672); conditions: high-content imaging, actives raise or lower the signal
Summary of the method: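 HepG2 cells exposed 1 hr to compounds at 0.39–200 uM (0.5% v/v DMSO final), then fixed in 3.7% formaldehyde and immunostained for phospho-histone H3 with Hoechst 33342. Mitotic arrest scored by automated fluorescence imaging, fitted bidirectionally versus DMSO.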

[18] = APR_HepG2_MitoMembPot_24hr: Apredica 24-hour HepG2 Assay for Mitochondrial Membrane Potential (AID 2282911); conditions: imaging, actives raise or lower the signal
Summary of the method: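 Mitochondrial membrane potential imaged via MitoTracker Red CMXRos (250 nM, 30 min pre-fixation) in fixed HepG2 cells with Hoechst nuclear identification. Ten concentrations 0.39–200 uM, 24 h treatment, 0.5% DMSO; CCCP as positive control.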

[19] = APR_HepG2_P-H2AX_1hr: Apredica 1-hour HepG2 Assay for H2AX Phosphorylation (AID 2282673); conditions: high-content imaging, actives raise or lower the signal
Summary of the method: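 HepG2 dosed 1 hr at 0.39-200 uM (0.5% DMSO final), duplicate. Fixed in 3.7% formaldehyde, Triton permeabilized, immunostained for phospho-histone H2A.x (1:200) with Hoechst 33342; ArrayScan 20x imaging, bidirectional fit vs DMSO.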

[20] = APR_HepG2_StressKinase_1hr: Apredica 1-hour HepG2 Assay for Stress Kinase (AID 2282906); conditions: HepG2 stress kinase (phospho-c-Jun) imaging, actives raise or lower the signal
Summary of the method: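 HepG2 cells dosed 0.39-200 uM (0.5% DMSO) for 1 h, then formaldehyde-fixed. Stress kinase read by phospho-c-Jun immunofluorescence using high-content imaging; bidirectional fit vs DMSO.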

Measured: AC50

CN/C(=N\[N+](=O)[O-])NCc1cnc(Cl)s1
inactive: [1] | [2] | [3] | [4] | [5] | [6] | [7] | [8] | [9] | [10] | [11] | [12] | [13] | [14] | [15] | [16]

COC(=O)c1c(C(F)F)nc(C(F)(F)F)c(C2=NCCS2)c1CC(C)C
active: [12] 91.6 µM
inactive: [1] | [2] | [4] | [5] | [6] | [17] | [8] | [9] | [10] | [11] | [13] | [18] | [14] | [15] | [16]

Clc1cccc(C(Cl)(Cl)Cl)n1
inactive: [1] | [2] | [4] | [6] | [19] | [7] | [8] | [9] | [10] | [11] | [12] | [13] | [18] | [14] | [15] | [16]

CC(C)(C)C(=O)C(Oc1ccc(Cl)cc1)n1cncn1 (stereo not given)
inactive: [3] | [4] | [5] | [6] | [17] | [7] | [8] | [9] | [20] | [10] | [11] | [12] | [13] | [18] | [14] | [15]
active: [2] 22.5 µM | [16] 82.2 µM

CCC(C)n1c(=O)[nH]c(C)c(Br)c1=O (stereo not given)
inactive: [1] | [2] | [3] | [4] | [5] | [6] | [19] | [7] | [8] | [9] | [10] | [11] | [12] | [13] | [18] | [14] | [15] | [16]

CCSC(=O)N1CCCCCC1
inactive: [1] | [2] | [3] | [4] | [6] | [19] | [7] | [8] | [9] | [20] | [10] | [11] | [12] | [13] | [14] | [15] | [16]

CNC(=O)Oc1cccc2ccccc12
inactive: [1] | [2] | [3] | [4] | [5] | [6] | [8] | [9] | [20] | [10] | [12] | [13] | [14] | [15] | [16]
active: [19] 57.9 µM | [11] 50.5 µM

CC(C)=CC1C(C(=O)OCc2coc(Cc3ccccc3)c2)C1(C)C (stereo not given)
inactive: [1] | [2] | [4] | [5] | [17] | [20] | [10] | [11] | [12] | [13] | [14]
active: [8] 98.4 µM | [9] 62.5 µM | [16] 31.7 µM

CSC(=O)c1c(C(F)F)nc(C(F)(F)F)c(C(=O)SC)c1CC(C)C
inactive: [1] | [2] | [4] | [6] | [17] | [7] | [8] | [9] | [10] | [11] | [12] | [13] | [18] | [14] | [15] | [16]

OC(c1ccc(Cl)cc1)(c1ccc(Cl)cc1)C(Cl)(Cl)Cl
active: [3] 89.3 µM | [5] 110 µM | [6] 109 µM | [8] 34.2 µM | [20] 30.9 µM | [10] 74.1 µM | [11] 43.1 µM | [15] 112 µM
inactive: [2] | [4] | [17] | [7] | [9] | [12] | [13] | [18] | [14] | [16]

O=C1C2CC=CCC2C(=O)N1SC(Cl)(Cl)Cl (stereo not given)
active: [19] 81.7 µM | [9] 33.4 µM | [10] 59.3 µM | [11] 54.6 µM | [12] 24.1 µM | [13] 30.1 µM | [15] 28.5 µM
inactive: [2] | [3] | [4] | [5] | [6] | [7] | [8] | [18] | [14] | [16]

CC1(C)CCC(=Cc2ccc(Cl)cc2)C1(O)Cn1cncn1 (stereo not given)
active: [9] 117 µM
inactive: [1] | [2] | [3] | [4] | [5] | [6] | [8] | [20] | [10] | [11] | [12] | [13] | [14] | [15] | [16]

CNC(=O)N(C)c1nnc(C(C)(C)C)s1
inactive: [1] | [2] | [4] | [6] | [8] | [9] | [20] | [10] | [11] | [12] | [13] | [14] | [15] | [16]

CCOP(=O)(OCC)Oc1nc(Cl)c(Cl)cc1Cl
inactive: [1] | [2] | [4] | [5] | [6] | [8] | [9] | [10] | [11] | [12] | [13] | [14] | [15] | [16]

O=C(Nc1ccccc1-c1ccc(Cl)cc1)c1cccnc1Cl
inactive: [1] | [2] | [3] | [4] | [6] | [17] | [8] | [9] | [10] | [11] | [12] | [13] | [14] | [15] | [16]
active: [18] 66.8 µM

CCOc1nc(C(Cl)(Cl)Cl)ns1
inactive: [1] | [2] | [4] | [6] | [19] | [7] | [8] | [9] | [20] | [10] | [11] | [12] | [13] | [18] | [14] | [15] | [16]
